Screening data: PubChem, National Center for Advancing Translational Sciences (NCATS)
AMA1 RON2 block = disrupts binding of P. falciparum AMA1 to RON2. Potency, µM (titrated, usually from 58.2 µM), for the others: top-dose activity change, negative = inhibition, hits mostly inhibitors. AlphaScreen AMA1-biotinylated RON2 peptide binding. AID 720542. 360,000 tested, 0.2% active;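 note: 0% = vehicle wells and -100% = peptide control; nearly all actives have a fitted effect of over 45% in size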
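AMA1 (3D7) with his tag at 25 nM final met compounds first, then biotinylated RON2 peptide at 25 nM; detection used donor plus acceptor beads, 10 µg/mL apiece, read by AlphaScreen after 30 min at room temperature.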
HCV inhibitor = inhibitors of hepatitis C virus infection; Huh7.5.1 HCVcc-Cre infection, luciferase reporter, 44 h; Potency, µM (doses to about 41.8 µM), for inactives: top-dose activity change, negative = inhibition, most hits filed as inhibitors; 340,000 tested, 3.4% active; AID 651820
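After 44 h co-culture of compound, cells and HCVcc-Cre (~0.5 moi), substrate is added for 15 min at room temperature and luciferase measured over 15 sec. Cells were seeded at 1,000/well and pre-cultured 4 h.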
Pf growth 48h = inhibits P. falciparum growth in the first generation, 48 h. P. falciparum luciferase growth in erythrocytes, 48 h. Potency, µM (highest dose often 28.7 µM), without a hit: top-dose activity change, negative = inhibition, actives largely listed as inhibitors. 310,000 tested, 5.9% active
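Cell-based growth assay: transgenic P. falciparum expressing firefly luciferase, cultured in red cells within RPMI 1640 containing 0.5% w/v Albumax, 24 mM bicarbonate and gentamycin. A drop in luciferase activity indicates inhibition.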
Pf growth 96h = inhibits malaria parasite growth, 96 h | 320,000 tested, 6.9% active | P. falciparum luciferase reporter growth, 96 h | Potency, µM (titrated, usually from 28.7 µM), inactives show at the top dose activity change, negative = inhibition, most hits filed as inhibitors | AID 504834
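P. falciparum expressing integrated firefly luciferase, in erythrocytes at 2% hematocrit, 0.05% parasitemia, incubated with compounds 96 h at 37 C, 5% CO2. Growth inhibition read as loss of luminescence; two-generation exposure targets delayed-death apicoplast inhibitors.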
* hit, by the source's call; ? = inconclusive; / = not tested or not shown; [ ] = remark or other dose. In the library only some 11% were active in any assay of this set; here they are far more common. Calls come from the whole dose curve; as a rule, active = well fitted curve in the direction sought with a large enough effect; inconclusive = small, poorly fitted or top-dose-only effect, or another doubt; inactive = no such curve, though single readings can be large; an effect the other way counts as inactive or inconclusive. Unless noted, % is set by controls: 0 for no effect and ±100 for the full control effect; potency is the fitted concentration of half-maximal effect.

SMILES	AMA1 RON2 block	HCV inhibitor	Pf growth 48h	Pf growth 96h
CN(C)CCNC(=O)c1c(NC(=O)c2ccccc2)sc2c1CCCC2	-11.2%	?	?	35.8%
CCCCNC(=O)C1(C)CCN1C(=O)c1csnn1 (stereo not given)	-0.3%	/	/	/
COc1ccc([C@@H]2[C@@H]3C(=O)N(C(C)(C)C)C(=O)[C@@H]3[C@]3(Cc4ccccc4)C(=O)N(c4ccccc4)C(=O)N23)cc1	10.3%	12.4%	?	?
Cc1nc2cc(CO)ccc2n1C	-9.5%	0.4%	6.9%	9.28µM*
c1cncc(CNc2ncnc3sc4c(c23)CCCC4)c1	15.1%	?	-10.8%	156.7%
CCc1cc(/C(Cc2ccccn2)=N\Nc2ccccc2)c(O)cc1O	86.9%	-11.1%	0.0%	?
CC(=O)Nc1ccc(S(=O)(=O)N(C)CC(=O)Nc2nc3ccccc3[nH]2)cc1	58.6%	15.4%	?	-23.3%
COc1ccc(C(C#N)=C2C=CC(=NO)C=C2)cc1	15.8µM*	?	?	?
Cc1ccccc1CNS(=O)(=O)c1ccccc1[N+](=O)[O-]	-2.7%	-1.1%	33.6%	0.657µM*
O=C(NCCCN1CCOCC1)c1cc2c(=O)[nH]c3ccccc3c2s1	-15.1%	15.0%	16.6%	?
CCOC(=O)c1sc(NC(=S)NC(=O)C2CCCC2)cc1C	-5.0%	?	?	9.28µM*
Cc1cccc(C)c1NC(=O)c1ccc2sc([C@@H]3O[C@H](CO)[C@H](O)[C@H](O)[C@H]3O)nc2c1	4.4%	/	/	/
O=C(Cc1ccccc1)NS(=O)(=O)c1ccccc1	2.9%	/	/	/
Cc1noc(C)c1NC(=O)Nc1ccc2c(c1)C(=O)N([C@H](C)CO)C[C@H](C)[C@@H](CN(C)S(=O)(=O)c1ccc(Cl)cc1)OCCCC[C@@H](C)O2	7.9%	/	/	/
Cc1cc(NC(=O)CS(=O)(=O)c2cn(Cc3ccccc3Cl)c3ccccc23)no1	-4.2%	?	0.0%	0.586µM*
CCCCOC(=O)Cn1c(=O)c2c(nc(Br)n2Cc2ccccc2)n(C)c1=O	-12.3%	?	9.28µM*	?
CC(=O)C1=NN(c2ccccc2)C2(S1)S/C(=C\c1ccccc1)C(=O)N2c1ccccc1 (stereo not given)	-16.4%	?	11.7µM*	/
Cc1ccc(/C=C/C(=O)N2CCN(S(=O)(=O)c3c(C)c(C)cc(C)c3C)CC2)o1	-13.0%	6.3%	7.38µM*	?
COc1ccc(CCNc2nc(-c3ccncc3)cs2)cc1OC	-22.3%	-22.8%	-16.1%	?
CCOC(=O)C(=CNc1ccc2c(c1)c1ccccc1n2CC)C(=O)OCC	48.2%	10µM*	44.2%	52.3%
Cc1ccc(C2CC(c3cccs3)=NN2C(=O)CSc2nc(=O)n3ccc(C)cc3n2)cc1 (stereo not given)	/	-8.6%	8.28µM*	?
COc1ccccc1C(CNC(=O)c1cccc(S(=O)(=O)Nc2ccc(F)cc2)c1)N1CCCC1 (stereo not given)	-7.9%[11.6 µM]	?	/	/
COc1ccccc1Nc1nc(Cl)nc(Nc2ccccc2OC)n1	-8.3%	12.6µM*	-4.2%	-26.3%
CCOC(=O)c1nn(-c2ccc(OCC)cc2)c2nc(-c3cccc(OC)c3)c(C#N)c(=O)n12	-4.0%	-18.7%	11.9%	?
Cc1ccc(C(=O)NNC(=O)c2ccc(S(=O)(=O)N3CCOCC3)cc2)cc1	9.1%	1.3%	10.9%	30.5%
SMILES	AMA1 RON2 block	HCV inhibitor	Pf growth 48h	Pf growth 96h
CCOc1ccccc1OCC(=O)Nc1ccc2[nH]c(=O)[nH]c2c1	-0.6%	12.6µM*	13.9%	-16.8%
CCc1ccc(N2CC(C(=O)Nc3ccc(S(=O)(=O)NCC4CCCO4)cc3)CC2=O)cc1 (stereo not given)	-6.1%	-28.6%	3.6%	15.2%
COc1ccc(O)c(CN2CCCC(N3CCN(c4ccc(F)cc4)CC3)C2)c1 (stereo not given)	-8.6%	-18.7%	4.15µM*	?
COc1cc2cc(C(c3nnnn3C3CCCCC3)N(C)C3CCCCC3)c(=O)[nH]c2cc1OC (stereo not given)	-5.6%	?	5.86µM*	-26.7%
NNC(=O)c1ccc(Oc2cc(Cl)cc(Cl)c2)o1	73.2%	8.3%	11.9%	2.6%
CC(=O)C[C@H]1SC[C@@H](C(C)C)N1S(=O)(=O)c1ccc(C)cc1	2.1%	/	/	/
COc1ccccc1NC(=O)c1cccs1	-8.1%	?	48.3%	/
CCOC(=O)N1CCN(S(=O)(=O)N2CCCC(C(=O)NCc3cccc(OC)c3)C2)CC1 (stereo not given)	-7.3%	-10.0%	-18.4%	6.57µM*
CN(C(=O)c1cccc(NC(=O)Cc2ccc(NC(=O)C3CCCN(C(=O)C4CCCCC4)C3)cc2)c1)C1CCCCC1 (stereo not given)	14.0%	24.2%[8.37 µM]	/	/
CN1CCN(C(=O)CCn2c(=O)c3cccn3c3cccnc32)CC1	-1.6%	16.2%	33.5%	13.1µM*
CCOC(=O)[C@]12CCCC=C1N(Cc1cccc3ccccc13)C(=O)[C@H](CC(=O)N1CCCCC1)C2	-17.6%	/	/	/
CCOC(=O)c1ccc2ncc(C(=O)OCC)c(NCCCN3CCOCC3)c2c1	-8.4%	7.2%	?	?
CN(CC(=O)Nc1ccncc1)S(=O)(=O)c1ccc(Br)cc1	0.7%	-1.9%	/	?
CC(C)(C)c1nc2ccccc2c2nnc(SCC(=O)Nc3nccs3)n12	-3.5%	?	13.6%	35.6%
CCCN1C(=O)c2cc(C(=O)Nc3ccccc3OC)ccc2C1Nc1ccccc1OC (stereo not given)	2.8%	11.2µM*	10.4µM*	?
CC1=NN(c2ccc(S(=O)(=O)O)cc2C)C(=O)C1	7.8%	12.0%	3.7%	-6.5%
O=C(c1cc(-c2ccncc2)nc2ccccc12)N1CCN(c2ncccn2)CC1	-11.7%	?	/	/
Cn1c(=O)c2c(nc(CN3CCC(C(N)=O)CC3)n2Cc2c(Cl)cccc2Cl)n(C)c1=O	4.7%	-14.0%	11.7µM*	/
CCOC(=O)c1c(C)n(C)c2ccc(OC)c(NC(=O)CN3CCN(C4CCCCC4)CC3)c12	1.0%	0.4%	?	/
CC(=O)Nc1ccc(NC(=O)c2ccc(N(C)S(=O)(=O)c3ccc(C)cc3)cc2)cc1	-15.3%	-12.8%	0.8%	10.4µM*
O=C1/C(=C/c2ccccc2)NC(=S)N1C(c1ccccc1)c1ccccc1	61.0%	?	11.7µM*	/
COc1ccc(C(=O)N2CCC(c3ccccc3)CC2)c(OC)c1OC	8.5%	-2.4%	-1.0%	26.2%
O=[N+]([O-])c1ccc(/C=N/Nc2ccnc3cc(Cl)ccc23)o1	?	?	2.33µM*	?
O=C(Nc1cccnc1)C1(F)C(F)(F)C(F)(F)C(F)(F)C(F)(F)C1(F)F	7.4%	3.16µM*	-3.6%	4.6%
Cc1ccc(CCNC(=O)c2coc3nc4ccccc4nc23)cc1	0.2%	5.7%	-20.8%	2.62µM*
CC(C)(C)CC(C)(C)c1ccc(O)c(Cc2ccc(Cl)cc2Cl)c1	1.8%	-19.2%	1.9µM*	3.01µM*
CC1CN(C(=O)COC(=O)Cc2ccc(Cl)cc2)CC(C)O1 (stereo not given)	9.6%	9.8%	?	25.9%
CCc1ccccc1OCC(=O)NNCC(=O)Nc1cccc(C#N)c1	22.5%	?	?	49.7%
CN1CC(=O)Nc2ccccc2C1=O	13.8%	6.1%	32.3%	-5.5%
